These results are taken from ChEMBL document CHEMBL1961873, “Compounds: GSK PKIS; Assays: Nanosyn kinase panel” (2012).

Structures are written as SMILES.

In assay [1] the target is Serine/threonine-protein kinase pim-2 (Homo sapiens) (UniProt Q9P1W9). The note with it: at 1 µM.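 Also: each value is a mean of the inhibition measurements against the kinase.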
Assay [2] addresses Serine/threonine-protein kinase pim-3 (Homo sapiens) (UniProt Q86V86). The note with it: at 0.1 µM.
The target is the same in assay [3]. The note with it: at 1 µM.
Assay [4] addresses T1, MAP kinase-activated protein kinase 5 (Homo sapiens) (UniProt Q8IW41).
T1 sequence (whole entry): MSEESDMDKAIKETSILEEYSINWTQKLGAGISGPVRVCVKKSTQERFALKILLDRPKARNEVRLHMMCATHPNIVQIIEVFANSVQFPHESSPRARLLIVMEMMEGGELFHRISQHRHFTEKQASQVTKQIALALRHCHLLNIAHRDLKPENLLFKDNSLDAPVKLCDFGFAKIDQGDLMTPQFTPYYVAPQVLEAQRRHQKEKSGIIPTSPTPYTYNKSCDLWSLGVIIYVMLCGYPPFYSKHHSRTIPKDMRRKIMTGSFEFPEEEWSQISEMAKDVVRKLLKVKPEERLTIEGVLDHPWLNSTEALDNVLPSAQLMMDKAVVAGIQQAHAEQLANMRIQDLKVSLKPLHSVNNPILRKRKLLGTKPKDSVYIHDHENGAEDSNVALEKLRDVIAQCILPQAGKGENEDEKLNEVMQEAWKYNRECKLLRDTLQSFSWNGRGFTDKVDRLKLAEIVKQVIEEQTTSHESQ
As to conditions: at 0.1 µM.

The target of assay [5] is T1, MAP kinase-activated protein kinase 5 (Homo sapiens). As to conditions: at 1 µM.
For assay [6], the target named is Serine/threonine-protein kinase SIK1 (Homo sapiens) (UniProt P57059). As to conditions: at 0.1 µM.
Assay [7] shares this target. As to conditions: at 1 µM.
Assay [8] has as its target Serine/threonine-protein kinase SIK2 (Homo sapiens) (UniProt Q9H0K1). As to conditions: at 0.1 µM.
Assay [9] shares this target. As to conditions: at 1 µM.
For assay [10], the target named is T2, Serine/threonine-protein kinase TBK1 (Homo sapiens) (UniProt Q9UHD2).
T2 sequence (whole entry): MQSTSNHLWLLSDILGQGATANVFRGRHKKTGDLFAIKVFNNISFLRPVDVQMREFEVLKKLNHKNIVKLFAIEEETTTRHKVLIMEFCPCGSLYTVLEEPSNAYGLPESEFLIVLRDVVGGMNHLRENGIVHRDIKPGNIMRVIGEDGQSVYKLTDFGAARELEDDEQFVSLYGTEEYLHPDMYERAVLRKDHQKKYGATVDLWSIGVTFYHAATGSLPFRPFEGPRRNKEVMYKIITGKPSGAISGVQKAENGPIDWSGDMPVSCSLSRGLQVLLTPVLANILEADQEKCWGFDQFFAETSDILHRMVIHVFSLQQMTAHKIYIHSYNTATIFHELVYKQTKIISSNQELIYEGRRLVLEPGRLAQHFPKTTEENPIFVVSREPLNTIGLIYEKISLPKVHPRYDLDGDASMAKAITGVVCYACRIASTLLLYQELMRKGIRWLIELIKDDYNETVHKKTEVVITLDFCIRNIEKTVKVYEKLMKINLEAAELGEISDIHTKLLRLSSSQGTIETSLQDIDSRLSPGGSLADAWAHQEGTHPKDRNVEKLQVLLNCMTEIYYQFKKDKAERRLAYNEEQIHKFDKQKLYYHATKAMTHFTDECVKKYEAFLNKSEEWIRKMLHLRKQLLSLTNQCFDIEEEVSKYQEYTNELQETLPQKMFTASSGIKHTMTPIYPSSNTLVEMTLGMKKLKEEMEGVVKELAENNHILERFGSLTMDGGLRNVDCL
As to conditions: at 0.1 µM.

In assay [11] the target is T2, Serine/threonine-protein kinase TBK1 (Homo sapiens). The note with it: at 1 µM.
Assay [12] deals with T3, Testis-specific serine/threonine-protein kinase 1 (Homo sapiens) (UniProt Q9BXA7).
T3 sequence (whole entry): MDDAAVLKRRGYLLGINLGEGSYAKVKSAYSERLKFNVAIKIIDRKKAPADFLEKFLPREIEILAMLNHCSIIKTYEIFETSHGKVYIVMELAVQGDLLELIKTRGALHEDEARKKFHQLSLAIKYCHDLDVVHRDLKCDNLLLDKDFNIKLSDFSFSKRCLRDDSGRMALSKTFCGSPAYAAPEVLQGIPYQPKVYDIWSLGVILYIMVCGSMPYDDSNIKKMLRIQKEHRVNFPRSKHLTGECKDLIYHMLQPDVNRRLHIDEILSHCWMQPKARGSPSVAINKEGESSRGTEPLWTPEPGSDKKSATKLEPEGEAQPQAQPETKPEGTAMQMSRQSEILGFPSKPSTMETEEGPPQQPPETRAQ
As to conditions: at 0.1 µM.

Assay [13] concerns the target T3, Testis-specific serine/threonine-protein kinase 1 (Homo sapiens). As to conditions: at 1 µM.
Assay [14] addresses T4, Testis-specific serine/threonine-protein kinase 2 (Homo sapiens) (UniProt Q96PF2).
T4 sequence (whole entry): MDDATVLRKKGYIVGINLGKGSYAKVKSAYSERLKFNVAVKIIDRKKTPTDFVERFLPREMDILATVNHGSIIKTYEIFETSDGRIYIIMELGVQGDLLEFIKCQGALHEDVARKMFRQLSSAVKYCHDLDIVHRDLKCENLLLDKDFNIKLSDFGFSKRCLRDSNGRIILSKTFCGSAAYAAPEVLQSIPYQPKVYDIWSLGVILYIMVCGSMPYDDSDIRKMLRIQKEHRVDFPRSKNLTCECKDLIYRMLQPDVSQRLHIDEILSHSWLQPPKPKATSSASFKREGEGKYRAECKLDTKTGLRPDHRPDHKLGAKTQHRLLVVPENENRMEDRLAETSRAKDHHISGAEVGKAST
As to conditions: at 0.1 µM.

In assay [15] the target is T4, Testis-specific serine/threonine-protein kinase 2 (Homo sapiens). The note with it: at 1 µM.
Assay [16] addresses Casein kinase I isoform alpha (Homo sapiens) (UniProt P48729). The note with it: at 0.1 µM.
Assay [17] shares this target. The note with it: at 1 µM.
Assay [18] addresses Casein kinase I isoform gamma-1 (Homo sapiens) (UniProt Q9HCP0). The note with it: at 0.1 µM.
Assay [19] shares this target. The note with it: at 1 µM.
The target in assay [20] is Casein kinase I isoform gamma-2 (Homo sapiens) (UniProt P78368). The note with it: at 0.1 µM.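 Also: values are mean inhibition figures reported as part of the GSK PKIS dataset.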
Chain of Casein kinase I isoform gamma-2 (Homo sapiens) (P78368 whole entry, looked up, canonical isoform): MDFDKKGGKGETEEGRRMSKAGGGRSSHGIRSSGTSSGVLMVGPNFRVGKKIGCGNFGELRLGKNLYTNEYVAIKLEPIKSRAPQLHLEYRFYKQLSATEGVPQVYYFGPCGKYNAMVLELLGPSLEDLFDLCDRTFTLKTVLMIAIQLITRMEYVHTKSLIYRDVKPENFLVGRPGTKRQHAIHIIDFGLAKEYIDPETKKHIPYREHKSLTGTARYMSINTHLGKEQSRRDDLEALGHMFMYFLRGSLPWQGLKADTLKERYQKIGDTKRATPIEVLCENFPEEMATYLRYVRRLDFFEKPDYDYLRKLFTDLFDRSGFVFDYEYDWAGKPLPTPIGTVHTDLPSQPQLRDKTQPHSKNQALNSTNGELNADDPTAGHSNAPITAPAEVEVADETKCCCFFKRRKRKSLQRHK

Chain of Casein kinase I isoform alpha (Homo sapiens) (P48729 2-337 limits assumed): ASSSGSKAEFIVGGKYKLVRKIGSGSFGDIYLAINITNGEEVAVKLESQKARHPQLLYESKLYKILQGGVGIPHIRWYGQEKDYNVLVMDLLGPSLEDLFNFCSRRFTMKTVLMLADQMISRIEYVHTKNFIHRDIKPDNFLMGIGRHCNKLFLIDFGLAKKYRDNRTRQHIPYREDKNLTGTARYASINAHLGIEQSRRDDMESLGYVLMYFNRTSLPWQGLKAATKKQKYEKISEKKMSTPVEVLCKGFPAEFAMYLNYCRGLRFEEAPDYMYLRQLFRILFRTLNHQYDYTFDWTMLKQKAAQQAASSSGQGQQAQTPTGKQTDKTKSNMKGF
Chain of Serine/threonine-protein kinase pim-2 (Homo sapiens) (Q9P1W9 whole entry, looked up): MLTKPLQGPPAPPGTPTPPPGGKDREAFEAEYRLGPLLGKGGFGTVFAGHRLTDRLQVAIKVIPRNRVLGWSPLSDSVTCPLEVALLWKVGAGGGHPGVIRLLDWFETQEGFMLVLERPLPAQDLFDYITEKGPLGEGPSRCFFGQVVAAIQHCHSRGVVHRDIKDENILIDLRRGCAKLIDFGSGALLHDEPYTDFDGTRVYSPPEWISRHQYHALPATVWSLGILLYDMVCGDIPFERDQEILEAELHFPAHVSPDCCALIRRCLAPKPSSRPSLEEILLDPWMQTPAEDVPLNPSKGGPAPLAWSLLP
Chain of Casein kinase I isoform gamma-1 (Homo sapiens) (Q9HCP0 whole entry, looked up, canonical isoform): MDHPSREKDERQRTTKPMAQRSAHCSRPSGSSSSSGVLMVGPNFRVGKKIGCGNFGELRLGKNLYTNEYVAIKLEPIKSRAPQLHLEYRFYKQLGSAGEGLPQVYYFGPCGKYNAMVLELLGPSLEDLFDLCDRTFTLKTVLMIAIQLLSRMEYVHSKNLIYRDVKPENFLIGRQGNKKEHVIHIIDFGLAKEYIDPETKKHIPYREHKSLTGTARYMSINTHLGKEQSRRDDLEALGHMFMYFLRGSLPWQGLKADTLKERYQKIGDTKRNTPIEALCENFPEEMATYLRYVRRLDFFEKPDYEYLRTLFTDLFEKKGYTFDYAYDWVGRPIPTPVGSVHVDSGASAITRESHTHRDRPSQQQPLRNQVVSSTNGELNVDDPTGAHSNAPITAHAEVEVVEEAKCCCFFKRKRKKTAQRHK
Chain of Serine/threonine-protein kinase SIK1 (Homo sapiens) (P57059 whole entry): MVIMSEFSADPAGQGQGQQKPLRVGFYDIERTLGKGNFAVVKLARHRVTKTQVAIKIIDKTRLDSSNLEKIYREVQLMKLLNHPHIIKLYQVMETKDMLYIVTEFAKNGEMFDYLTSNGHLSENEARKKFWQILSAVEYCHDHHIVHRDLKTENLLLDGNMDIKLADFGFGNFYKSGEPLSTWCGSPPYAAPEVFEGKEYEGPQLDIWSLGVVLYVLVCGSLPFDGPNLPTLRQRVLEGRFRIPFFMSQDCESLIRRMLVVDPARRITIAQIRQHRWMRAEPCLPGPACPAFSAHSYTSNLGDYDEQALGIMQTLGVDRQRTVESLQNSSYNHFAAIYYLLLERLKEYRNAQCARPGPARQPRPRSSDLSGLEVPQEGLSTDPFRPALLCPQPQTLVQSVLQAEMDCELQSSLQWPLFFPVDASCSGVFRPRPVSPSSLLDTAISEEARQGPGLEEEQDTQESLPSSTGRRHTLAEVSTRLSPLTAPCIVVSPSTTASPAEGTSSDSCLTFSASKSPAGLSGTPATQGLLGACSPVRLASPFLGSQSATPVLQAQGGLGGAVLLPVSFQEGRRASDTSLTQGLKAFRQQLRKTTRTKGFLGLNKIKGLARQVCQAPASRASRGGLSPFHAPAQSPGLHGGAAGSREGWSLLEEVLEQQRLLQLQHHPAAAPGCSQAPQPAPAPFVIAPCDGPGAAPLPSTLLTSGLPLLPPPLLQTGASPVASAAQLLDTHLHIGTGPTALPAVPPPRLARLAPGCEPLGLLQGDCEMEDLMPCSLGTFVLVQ
Chain of Serine/threonine-protein kinase SIK2 (Homo sapiens) (Q9H0K1 whole entry, looked up): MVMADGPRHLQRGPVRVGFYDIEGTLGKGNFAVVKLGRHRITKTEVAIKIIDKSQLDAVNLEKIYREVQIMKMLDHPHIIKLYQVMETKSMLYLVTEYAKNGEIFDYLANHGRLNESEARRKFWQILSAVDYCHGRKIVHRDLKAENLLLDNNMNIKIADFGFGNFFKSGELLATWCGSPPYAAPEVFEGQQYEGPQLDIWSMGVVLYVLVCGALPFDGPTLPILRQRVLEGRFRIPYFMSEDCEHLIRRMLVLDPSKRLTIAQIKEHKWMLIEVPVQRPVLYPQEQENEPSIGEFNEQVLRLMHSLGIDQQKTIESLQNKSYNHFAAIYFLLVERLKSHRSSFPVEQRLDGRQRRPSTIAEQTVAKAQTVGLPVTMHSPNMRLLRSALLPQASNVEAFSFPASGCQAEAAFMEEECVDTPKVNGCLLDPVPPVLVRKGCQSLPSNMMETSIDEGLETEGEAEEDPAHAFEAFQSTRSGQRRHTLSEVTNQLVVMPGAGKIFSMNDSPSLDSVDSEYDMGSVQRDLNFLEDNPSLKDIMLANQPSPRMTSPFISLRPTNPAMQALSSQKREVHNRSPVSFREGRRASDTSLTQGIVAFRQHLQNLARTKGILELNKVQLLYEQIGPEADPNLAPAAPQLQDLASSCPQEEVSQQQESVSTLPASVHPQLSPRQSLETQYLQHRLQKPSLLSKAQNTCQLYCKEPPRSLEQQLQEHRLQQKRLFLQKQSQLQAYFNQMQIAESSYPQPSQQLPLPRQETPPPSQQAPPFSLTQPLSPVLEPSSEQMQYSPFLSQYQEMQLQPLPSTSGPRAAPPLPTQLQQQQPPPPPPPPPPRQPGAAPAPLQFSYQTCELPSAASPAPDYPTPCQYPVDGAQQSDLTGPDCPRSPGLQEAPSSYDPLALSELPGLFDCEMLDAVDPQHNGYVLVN

In the case of `Cc1cc(O)cc(C)c1/C=C/c1cncc(C(N)=O)c1`, the inhibition (in general, the relative decrease from the control value, in per cent) in [1] was 0.5%; in [2], -0.22%; in [3], -1.42%; in assay [4], 0.25%; in [5] it was -0.19%; in [6], 48.9%. Further, the inhibition in assay [7] turned out to be 89%; in assay [8] it was 6.79%; in assay [9], 37.5%; in assay [10] it was 2.21%; in assay [11], 1.71%; in assay [12], 0.78%. Further, the inhibition is 0.81% in assay [13]; 0.45% in assay [14]; -0.39% in assay [15]; -2.11% in [16]; 2.52% in assay [17]; 2.23% in [18]. The inhibition in [19] was 3.19%; in [20], 1.83%.

As to `O=C1Nc2ccccc2/C1=C1\CCc2cc(O)ccc21`, the inhibition in assay [1] is 1.46%; in [2] it was -1.28%; in assay [3], 3.83%; in assay [4], 1.7%; in assay [5] it was 2.07%; in assay [6], 2.74%. For the same compound, the inhibition in assay [7] came out at 18.1%; in assay [8], 5.12%; in assay [9] it was 21%; in assay [10], 1.68%; in [11], 13%; in assay [12] it was 3.88%. The inhibition in assay [13] stood at 6.96%; in assay [14] it was 1.83%; in [15] it was 2.14%; in [16], 4.95%; in assay [17], 9.64%; in assay [18], 5%. The inhibition came out at 6.41% in [19] and 3.27% in assay [20].

Consider `O=C(O[C@H]1CN[C@H](C#Cc2cc3ncnc(Nc4ccc5c(cnn5Cc5ccccc5)c4)c3s2)C1)N1CCOCC1`, for which the inhibition in assay [1] is -0.51%; in assay [2] it was -0.77%; in [3], -0.59%; in assay [4] it was -0.48%; in assay [5], -1.44%; in assay [6], -1.61%. Also, the inhibition in assay [7] is -0.04%; in [8], -3.57%; in [9], 1.23%; in assay [10], -0.69%; in assay [11], 1.41%; in [12], 0.75%. In addition, the inhibition is -0.13% in [13]; -0.69% in assay [14]; -1.3% in assay [15]; -2.11% in assay [16]; 0.76% in assay [17]; -0.81% in assay [18]. The inhibition in [19] was 0.82%; in assay [20] it was -0.61%.

For `COc1cccc(Nc2nccc(-c3cnn4ncccc34)n2)c1`, the inhibition in [1] stood at 2.39%; in assay [2] it was 2.39%; in [3], 17.6%; in assay [4], 0.42%; in [5], 3.44%; in assay [6] it was 6.56%. The inhibition in assay [7] came out at 20.8%; in assay [8], 4.86%; in [9], 13.6%; in assay [10] it was 4.06%; in assay [11] it was 22.9%; in assay [12], 2.07%. Also, the inhibition in [13] worked out at 12.8%; in [14], 0.21%; in assay [15], 0.62%; in [16], 14.9%; in assay [17], 48%; in assay [18], 2.61%. The inhibition turned out to be 20.5% in [19] and 4.45% in [20].

Turning to `CN(C)CCNC(=O)Nc1ccc(N(C)c2ccnc(Nc3ccc(CS(C)(=O)=O)cc3)n2)cc1`, the inhibition in [1] is 2.68%; in [2], -0.48%; in assay [3] it was -1.2%; in [4] it was 1.02%; in assay [5] it was 0.33%; in [6] it was 5.41%. The inhibition in assay [7] came to 31.9%; in [8] it was 8.68%; in [9], 13.6%; in assay [10] it was 2.12%; in [11], 5.74%; in assay [12], 2.28%. The inhibition in assay [13] is 5.73%; in assay [14], 0.57%; in assay [15], -1.45%; in assay [16] it was 2.02%; in assay [17], 5.94%; in [18] it was 3.74%. The inhibition in [19] was 4.96%; in assay [20] it was 4.73%.

In the case of `COc1ccc2ncn(-c3cc(O[C@H](C)c4ccccc4C(F)(F)F)c(C(N)=O)s3)c2c1`, the inhibition in assay [1] is 0.75%; in assay [2], 1.24%; in [3], 7.53%; in assay [4], -0.11%; in assay [5], -0.07%; in assay [6], -1.94%. The inhibition in [7] was 15.9%; in [8], 4.06%; in assay [9] it was 5.38%; in assay [10], 1.28%; in [11], -0.87%; in [12], 1.48%. The inhibition was 1.53% in assay [13]; -0.29% in assay [14]; 0.97% in assay [15]; 0.31% in assay [16]; 2.23% in [17]; -1.06% in assay [18]. In addition, the inhibition in assay [19] is -0.1%; in assay [20], -0.92%.
